Results reported in the supplement of paper PMC8728848.
Many of the other results were omitted from the sample, so the strongest signals are more common in it than they were.

What was measured:
Assay in all cases: glycan array binding signal (z-score within array); higher = stronger binding
Conditions in all cases: glycan notation: IUPAC condensed, linker removed
[1] = molecular target: Gal(b1-4)GlcNAc(b1-3)[Gal(b1-4)GlcNAc(b1-6)]GalNAc
Summary of the method: (§1)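 The binding signal is a Z-score computed within each array. Data were drawn from 3228 arrays in the Consortium for Functional Glycomics database, restricted to those with a known protein sequence. Scores were averaged over arrays of the same protein sequence at different concentrations or buffers, and over linkers, and negative values can be taken as non-binding.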

[2] = molecular target: Gal(b1-4)GlcNAc(b1-6)[Gal(b1-3)]GalNAc
Summary of the method: as §1

Gal6S(b1-3)GlcNAc6S = molecular target: Gal6S(b1-3)GlcNAc6S
Summary of the method: as §1

GalNAc(a1-3)Gal = molecular target: GalNAc(a1-3)Gal
Summary of the method: as §1

GalNAc(a1-3)GalNAc = molecular target: GalNAc(a1-3)GalNAc
Summary of the method: as §1

[3] = molecular target: GalNAc(a1-3)GalNAc(a1-3)Gal(a1-4)Gal(b1-4)GlcNAc
Summary of the method: as §1

[4] = molecular target: GalNAc(a1-3)GalNAc(b1-3)Gal(a1-4)Gal(b1-4)Glc
Summary of the method: as §1

GalNAc(b1-3)GalNAc = molecular target: GalNAc(b1-3)GalNAc
Summary of the method: as §1

[5] = molecular target: GlcA3S(b1-3)Gal(b1-4)GlcNAc(b1-3)Gal(b1-4)Glc
Summary of the method: as §1

[6] = molecular target: GlcNAc(b1-2)Man(a1-3)[GlcNAc(b1-4)][GlcNAc(b1-2)Man(a1-6)]Man(b1-4)GlcNAc(b1-4)[Fuc(a1-6)]GlcNAc
Summary of the method: as §1

[7] = molecular target: GlcNAc(b1-4)GlcNAc(b1-4)GlcNAc(b1-4)GlcNAc(b1-4)GlcNAc
Summary of the method: as §1

[8] = molecular target: GlcNAc(b1-6)Gal(b1-4)GlcNAc
Summary of the method: as §1

GlcNAc3Prop(b1-4)GlcNAc = molecular target: GlcNAc3Prop(b1-4)GlcNAc
Summary of the method: as §1

Kdn(a2-6)Gal(b1-4)GlcNAc = molecular target: Kdn(a2-6)Gal(b1-4)GlcNAc
Summary of the method: as §1

[9] = molecular target: Man(a1-2)Man(a1-3)[Man(a1-2)Man(a1-6)]Man
Summary of the method: as §1

[10] = molecular target: Neu5Ac(a2-3)Gal(b1-3)GalNAc6S
Summary of the method: as §1

[11] = molecular target: Neu5Ac(a2-3)Gal(b1-3)GlcNAc(b1-2)Man(a1-3)[Neu5Ac(a2-3)Gal(b1-3)GlcNAc(b1-2)Man(a1-6)]Man(b1-4)GlcNAc(b1-4)GlcNAc
Summary of the method: as §1

[12] = molecular target: Neu5Ac(a2-3)Gal(b1-3)GlcNAc6S
Summary of the method: as §1

[13] = molecular target: Neu5Ac(a2-3)Gal(b1-3)[Fuc(a1-4)]GlcNAc(b1-3)Gal(b1-4)[Fuc(a1-3)]GlcNAc
Summary of the method: as §1

[14] = molecular target: Neu5Ac(a2-3)Gal(b1-4)GlcNAc(b1-2)Man
Summary of the method: as §1

[15] = molecular target: Neu5Ac(a2-3)Gal(b1-4)GlcNAc(b1-2)[Neu5Ac(a2-3)Gal(b1-4)GlcNAc(b1-6)]Man(a1-6)[Neu5Ac(a2-3)Gal(b1-4)GlcNAc(b1-2)Man(a1-3)][GlcNAc(b1-4)]Man(b1-4)GlcNAc(b1-4)GlcNAc
Summary of the method: as §1

[16] = molecular target: Neu5Ac(a2-3)Gal(b1-4)[Fuc(a1-3)]GlcNAc(b1-3)Gal(b1-4)GlcNAc
Summary of the method: as §1

[17] = molecular target: Neu5Ac(a2-3)Gal6S(b1-4)GlcNAc
Summary of the method: as §1

[18] = molecular target: Neu5Ac(a2-3)[Neu5Ac(a2-6)]GalNAc
Summary of the method: as §1

[19] = molecular target: Neu5Ac(a2-6)Gal(b1-4)GlcNAc(b1-3)Gal(b1-4)GlcNAc(b1-2)Man(a1-3)[Neu5Ac(a2-6)Gal(b1-4)GlcNAc(b1-3)Gal(b1-4)GlcNAc(b1-2)Man(a1-6)]GalNAc
Summary of the method: as §1

[20] = molecular target: Neu5Ac(a2-6)GalNAc(b1-4)GlcNAc6S
Summary of the method: as §1

[21] = molecular target: Neu5Ac(a2-6)GlcNAc(b1-4)GlcNAc
Summary of the method: as §1

[22] = molecular target: Neu5Ac(a2-8)Neu5Ac(a2-3)Gal(b1-4)GlcNAc
Summary of the method: as §1

B1: HPA (Helix pomatia), Q2F1K8 (protein)
chain: MQAFYSGLLLLCVVAFAAAQRVQSGKIDCGNDAGWAKVPSDDPGRDNTRELAKNITFASPYCRPPVVLLSITQLDVEQSQNLRVIARLYSVSPTGFKASCYTWHNTKVYSMSISWISIENY
glycan array binding signal (z-score) [1]: -0.304 | glycan array binding signal (z-score) [2]: -0.255 | glycan array binding signal (z-score) (Gal6S(b1-3)GlcNAc6S): -0.301 | glycan array binding signal (z-score) (GalNAc(a1-3)Gal): 2.85 | glycan array binding signal (z-score) (GalNAc(a1-3)GalNAc): 3.28 | glycan array binding signal (z-score) [3]: 3.71 | glycan array binding signal (z-score) [4]: 7.34 | glycan array binding signal (z-score) (GalNAc(b1-3)GalNAc): 0.839 | glycan array binding signal (z-score) [5]: -0.351 | glycan array binding signal (z-score) [6]: -0.214 | glycan array binding signal (z-score) [7]: -0.314 | glycan array binding signal (z-score) [8]: -0.35 | glycan array binding signal (z-score) (GlcNAc3Prop(b1-4)GlcNAc): -0.979 | glycan array binding signal (z-score) (Kdn(a2-6)Gal(b1-4)GlcNAc): -0.242 | glycan array binding signal (z-score) [9]: -0.231 | glycan array binding signal (z-score) [10]: -0.272 | glycan array binding signal (z-score) [11]: -0.195 | glycan array binding signal (z-score) [12]: -0.281 | glycan array binding signal (z-score) [13]: -0.105 | glycan array binding signal (z-score) [14]: -0.116 | glycan array binding signal (z-score) [15]: -0.361 | glycan array binding signal (z-score) [16]: 0.04 | glycan array binding signal (z-score) [17]: -0.242 | glycan array binding signal (z-score) [18]: -0.294 | glycan array binding signal (z-score) [19]: 0.201 | glycan array binding signal (z-score) [20]: -0.275 | glycan array binding signal (z-score) [21]: -0.359 | glycan array binding signal (z-score) [22]: -0.323
